Hits are enriched below; roughly 4% of the tested compounds scored in any of these assays.
Mtb bLac sens: beta-lactam sensitization of Mtb H37Rv; M. tuberculosis H37Rv growth with meropenem, percent inhibition; inhibition, % at 25 µM; hit rate 0.27% among 330,000; call rule not given here;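 further: growth measured after seven days incubation then overnight dye step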
Mtb FBA inh: inhibits M. tuberculosis FBA enzyme; purified M. tuberculosis FBA, fluorescence read-out; inhibition, % at 1 µM; hit rate 2.3% among 360,000; AID 588726; in the data active means inhibition above about 27%
Target sequence (P9WQA3 whole entry, looked up): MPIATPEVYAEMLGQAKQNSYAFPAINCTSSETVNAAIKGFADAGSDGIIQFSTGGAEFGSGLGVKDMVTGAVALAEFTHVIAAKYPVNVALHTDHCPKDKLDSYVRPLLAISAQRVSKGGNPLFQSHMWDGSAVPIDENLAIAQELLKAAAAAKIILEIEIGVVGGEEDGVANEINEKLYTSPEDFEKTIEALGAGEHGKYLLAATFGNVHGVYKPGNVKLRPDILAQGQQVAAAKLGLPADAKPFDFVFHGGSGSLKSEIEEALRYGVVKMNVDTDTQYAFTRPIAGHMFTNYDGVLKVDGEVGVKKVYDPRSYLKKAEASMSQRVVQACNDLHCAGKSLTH
GDH-TPI inh: inhibits GDH-TPI coupling enzymes, artifact for Mtb FBA screen; inhibition, % at 4.8 µM; hit rate 1.2% among 360,000; GDH-TPI coupled enzyme counterscreen, NADH absorbance; AID 588335
MazEF act: increases E. coli MazEF RNase cleavage of RNA. activation, % at 20 µM. FAM/BHQ RNA-DNA oligo cleavage fluorescence, 5 h. hit rate 0.32% among 350,000. P0AE70; in the data active means activation above about 50%
Target sequence (P0AE70 whole entry, looked up): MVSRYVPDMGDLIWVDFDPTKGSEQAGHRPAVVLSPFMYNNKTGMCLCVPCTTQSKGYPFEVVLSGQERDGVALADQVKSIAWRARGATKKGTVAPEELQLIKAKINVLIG
CCHF vOTU inh-1: blocks the CCHF virus ovarian tumor domain protease. CCHFV vOTU protease, Pep-AMC fluorescence. inhibition, % at 11.5 µM. hit rate 0.55% among 370,000. AID 651958
CCHF vOTU inh-2: CCHFV vOTU protease inhibition, confirmation; shares compounds with CCHF vOTU inh-1; Recombinant CCHFV vOTU, Pep-AMC fluorescence; inhibition, % at 11.5 µM; hit rate 17% among 1,900; AID 686976
Large screens that a line does not name were inactive (follow-up assays come after a bar, where shown). Unless noted, no stated cut-off is given here; in the data, active means inhibition above about 30%; inactive means the rest.

CCc1cc(=O)oc2cc(OC(C)C(=O)NCC(O)c3ccccc3)c(Cl)cc12 (stereo not given)	none
CCCCCCCCN1CCS(=O)(=O)N(Cc2ccc(OC)cc2)C(C(=O)OC)C1 (stereo not given)	none (no result: Mtb bLac sens, Mtb FBA inh, GDH-TPI inh, MazEF act)
Cc1nnc(N/N=C/c2ccc(-c3ccc(Br)cc3)o2)n1N	CCHF vOTU inh-1 77 | CCHF vOTU inh-2 inactive
CC(=O)N1CCn2c3c(c(=O)c4cc(C)ccc42)CCC31 (stereo not given)	CCHF vOTU inh-1 101 | CCHF vOTU inh-2 inactive
O=C(Nc1nc(-c2ccncc2)cs1)c1ccc(S(=O)(=O)N2CCOCC2)cc1	CCHF vOTU inh-1 39 | CCHF vOTU inh-2 inactive
COc1cc(/C=N/NC(=O)c2cccc(NC(=O)c3ccccc3C)c2)ccc1O	none
O=C(NCc1ccc(OC(F)(F)F)cc1)C1CC(c2ccccc2C(F)(F)F)=NO1 (stereo not given)	CCHF vOTU inh-1 37.2 | CCHF vOTU inh-2 inactive
CCN(CC)CCCNC(=O)CSc1nc2cccnc2n1C	none (no result: Mtb bLac sens, Mtb FBA inh, GDH-TPI inh, MazEF act)
COC(=O)[C@]12C[C@H](CC(=O)N3CCC(c4ccccc4)CC3)C(=O)N(CCC3=CCCCC3)C1=C[C@H](C1CCCC1)O[C@@H]2C	none (no result: Mtb bLac sens, Mtb FBA inh, GDH-TPI inh, MazEF act)
COc1ccc2nc(NC(=O)CCN3C(=S)NC(C)(C)CC3C)sc2c1 (stereo not given)	CCHF vOTU inh-1 36 | CCHF vOTU inh-2 inactive
CCOC(=O)N1CCN(C(=O)C[C@@H]2C(=O)N3CCCC4=C3[C@@]2(C(=O)OCC)CCC4)CC1	none (no result: Mtb bLac sens, Mtb FBA inh, GDH-TPI inh, MazEF act)
Nn1cnnc1N/N=C/c1ccccc1C(F)(F)F	CCHF vOTU inh-1 69.4 | CCHF vOTU inh-2 inactive
CCc1nnc(N/N=C/c2ccccc2F)n1N	CCHF vOTU inh-1 77 | CCHF vOTU inh-2 inactive
Cc1ccc(C)c(/C(O)=C2\C(=O)C(=O)N(CCCN3CCOCC3)C2c2cccnc2)c1 (stereo not given)	GDH-TPI inh 53.5, CCHF vOTU inh-1 45.8 (no result: Mtb bLac sens) | CCHF vOTU inh-2 inactive
CCCCCCCCCCCCCCCCn1cc[n+](C)c1	CCHF vOTU inh-1 39 | CCHF vOTU inh-2 50
Cc1nc2c(nc1C)C(=O)c1ccccc1C2=O	CCHF vOTU inh-1 31.7 (no result: Mtb bLac sens) | CCHF vOTU inh-2 inactive
CCN(CC)S(=O)(=O)c1cccc(C(=O)Nc2nnc(C)s2)c1	CCHF vOTU inh-1 31.3 | CCHF vOTU inh-2 inactive
C[C@H](O)[C@@H]1C(=O)N2CCc3c([nH]c4c(-c5ccc6c(c5)OCO6)cccc34)[C@@H]2C[C@@H]1N(C)C(=O)c1ccccc1F	none (no result: Mtb bLac sens, Mtb FBA inh, GDH-TPI inh, MazEF act)
CCOC(=O)c1ccc(N2C(=O)c3n[nH]c(-c4ccco4)c3C2c2cccc([N+](=O)[O-])c2)cc1 (stereo not given)	CCHF vOTU inh-1 36 | CCHF vOTU inh-2 inactive
Oc1ccc(NCc2ccccc2OCc2ccccc2)cc1	CCHF vOTU inh-1 51 | CCHF vOTU inh-2 inactive
CC(NC(=O)CS(=O)(=O)c1ccccc1)c1ccccc1 (stereo not given)	CCHF vOTU inh-1 36 | CCHF vOTU inh-2 inactive
CCCCC[C@@H](C)N1C[C@@H](COCc2ccccc2)Oc2cc(N3CC[C@@H](N(C)C)C3)ccc2S1(=O)=O	CCHF vOTU inh-1 34.7 (no result: Mtb bLac sens, Mtb FBA inh, GDH-TPI inh, MazEF act) | CCHF vOTU inh-2 inactive
COC(=O)C1CN(Cc2cn(CCC3OCCO3)nn2)CCS(=O)(=O)N1Cc1ccc(F)cc1 (stereo not given)	none (no result: Mtb bLac sens, Mtb FBA inh, GDH-TPI inh, MazEF act)
Cc1cc(C)c(Nc2cc(S(=O)(=O)O)c(N)c3c2C(=O)c2ccccc2C3=O)c(C)c1	CCHF vOTU inh-1 46.8 | CCHF vOTU inh-2 inactive
CC(C)(C)NC(=O)c1nn2c(C(F)(F)F)cc(-c3ccccc3)nc2c1Br	none
CCCCN1CCN(C2=Nc3ccccc3Sc3ccccc32)CC1	none (no result: Mtb bLac sens, Mtb FBA inh, GDH-TPI inh, MazEF act)
CC(C)=CCC[C@@]1(C(=O)O)[C@@H]2C/C=C(\C)CC/C=C(\C)CC[C@H]1[C@]1(CC2)CO1	none (no result: Mtb bLac sens, Mtb FBA inh, GDH-TPI inh, MazEF act)
O=C(C1=C(O)C(=O)N(CCN2CCOCC2)C1c1ccccn1)c1cccs1 (stereo not given)	CCHF vOTU inh-1 31 | CCHF vOTU inh-2 inactive
CC(=O)N1CCc2c1cccc2S(=O)(=O)NC(CC(C)C)C(=O)Nc1ccccc1C (stereo not given)	none (no result: Mtb bLac sens, Mtb FBA inh, GDH-TPI inh, MazEF act)
CCCCC[C@@H](C)N1C[C@@H](COCc2ccccc2)Oc2cc(N3CC[C@@H](O)C3)ccc2S1(=O)=O	CCHF vOTU inh-1 30.9 (no result: Mtb bLac sens, Mtb FBA inh, GDH-TPI inh, MazEF act) | CCHF vOTU inh-2 inactive
Cc1ccc(/C=C/c2onc(C)c2S(=O)(=O)N2CCC(C(=O)N3CCCCC3)CC2)cc1	none
COc1ccc(CC(=O)N(Cc2ccccc2)c2ccccc2C(=O)Nc2cc(OC)ccc2OC)cc1	none (no result: Mtb bLac sens, Mtb FBA inh, GDH-TPI inh, MazEF act)
COc1ccc(NC(=O)CN(C)CC(=O)NC(=O)NC2CCCCC2)cc1	CCHF vOTU inh-1 38 | CCHF vOTU inh-2 inactive
C[C@@H]1CCCCO[C@H](CN(C)C(=O)Nc2ccc(C(F)(F)F)cc2)[C@@H](C)CN([C@H](C)CO)C(=O)c2cc(NC(=O)c3ccncc3)ccc2O1	CCHF vOTU inh-1 32 (no result: Mtb bLac sens) | CCHF vOTU inh-2 inactive
O=C(Oc1ccc2[nH]cc(CCN3C(=O)c4ccccc4C3=O)c2c1)c1ccco1	CCHF vOTU inh-1 36 | CCHF vOTU inh-2 inactive
COc1ccc(-c2cc(=O)c3cc(C)ccc3[nH]2)cc1	none
CCCCCCn1c(=O)n2n(c1=O)C[C@]1(OC(=O)NC3CCCC3)CN(S(=O)(=O)c3ccc(C)cc3)C[C@]1(O)C2	none (no result: Mtb bLac sens)
Cn1c(N)c(C(=O)COC(=O)c2ccc([N+](=O)[O-])o2)c(=O)n(C)c1=O	CCHF vOTU inh-1 44 | CCHF vOTU inh-2 inactive
O=C(NCc1cccs1)C1CCN(S(=O)(=O)c2ccc([N+](=O)[O-])cc2)CC1	none (no result: Mtb bLac sens, Mtb FBA inh, GDH-TPI inh, MazEF act)
NC(=S)NN=Cc1nccc2c(N)cccc12	CCHF vOTU inh-1 64.2 (no result: Mtb bLac sens) | CCHF vOTU inh-2 inactive
O=C(CSc1nnc(-c2ccccc2Br)o1)Nc1nncs1	CCHF vOTU inh-1 30.4 | CCHF vOTU inh-2 inactive
O=C(OC12CCCN(C1)/C(=C/c1ccc(Cl)cc1)C2)c1ccc(F)cc1 (stereo not given)	none (no result: Mtb bLac sens, Mtb FBA inh, GDH-TPI inh, MazEF act)
Cc1ccc(/C=N/Nc2ccc(C(=O)O)cc2)o1	none
O=C(/C=C/c1ccccc1)NC(=S)NNC(=O)Cc1cccs1	none
O=C(NNc1cccc(Cl)n1)Nc1ccc(Cl)cc1	CCHF vOTU inh-1 42 | CCHF vOTU inh-2 inactive
CC(C)c1[nH]nc2c1C(c1cccc(C(F)(F)F)c1)N(c1ccccc1)C2=O (stereo not given)	CCHF vOTU inh-1 34 (no result: Mtb bLac sens, Mtb FBA inh, GDH-TPI inh, MazEF act) | CCHF vOTU inh-2 inactive
CN[C@H]1C[C@H]2c3[nH]c4c(-c5ccc6c(c5)OCO6)cccc4c3CCN2C[C@H]1[C@H](C)O	none (no result: Mtb bLac sens, Mtb FBA inh, GDH-TPI inh, MazEF act)
Cc1ccc2nc3c(cc(C(=O)NC4CCCC4)c(=N)n3CCCn3ccnc3)c(=O)n2c1	none (no result: Mtb FBA inh, GDH-TPI inh, MazEF act, CCHF vOTU inh-1)
CC(=O)O[C@@H]1C=C[C@@H](C#Cc2ccc(C(C)(C)C)cc2)O[C@@H]1COC(=O)Nc1ccccc1	CCHF vOTU inh-1 34 (no result: Mtb bLac sens, Mtb FBA inh, GDH-TPI inh, MazEF act) | CCHF vOTU inh-2 inactive
COc1ccccc1NC(=S)OC1CCC12CCC(c1ccccc1)CC2 (stereo not given)	none (no result: Mtb bLac sens, Mtb FBA inh, GDH-TPI inh, MazEF act)
COc1cc(C(N)=O)ccc1OCc1ccccc1	CCHF vOTU inh-1 29.9 | CCHF vOTU inh-2 inactive
CCCCOCCCNC(=O)C[C@H]1C[C@@]2(C(=O)OC)C(=C[C@H](C(C)C)O[C@@H]2C2CC2)N(Cc2ccco2)C1=O	none (no result: Mtb bLac sens, Mtb FBA inh, GDH-TPI inh, MazEF act)
NC(=O)C1C(=O)c2ccccc2C1(C[N+](=O)[O-])c1ccccc1 (stereo not given)	CCHF vOTU inh-1 46.3 (no result: Mtb bLac sens) | CCHF vOTU inh-2 inactive
CCCCOc1ccc(C(=O)NC2CCCCN(C(C)C)C2=O)cc1 (stereo not given)	none (no result: Mtb bLac sens, Mtb FBA inh, GDH-TPI inh, MazEF act)
CCOC(=O)c1ccc(/C=N/O)[n+](Cc2ccccc2)c1	none
CN1CCCN(C(=O)C2CCCN(C(=O)c3ccc4c(c3)NC(=O)CS4)C2)CC1 (stereo not given)	none (no result: Mtb bLac sens, Mtb FBA inh, GDH-TPI inh, MazEF act)
CC(C)(C)NCCC(O)c1cc(C(F)(F)F)nc2c(C(F)(F)F)cccc12 (stereo not given)	CCHF vOTU inh-1 30 (no result: Mtb bLac sens) | CCHF vOTU inh-2 inactive
